Most compounds without a hit are left out; they make up all but 2.5% or so of the library.
WRN inhibitor: qHTS for Inhibitors of WRN Helicase. Bifunctional 3'-5' exonuclease/ATP-dependent helicase WRN (Homo sapiens), Q14191. WRN helicase unwinding, fluorescent forked duplex, kinetic. Potency, µM (top dose mostly 114 µM), for the others: top-dose activity change, negative = inhibition, actives largely listed as inhibitors. 360,000 compounds, 0.46% hits. AID 651768, 2012; note: % is set by controls: 0 for no effect and ±100 for the full control effect; nearly all actives have a fitted effect of over 55% in size
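Enzyme (20 nM final) and test compound sit together 15 min at room temperature before substrate addition. Substrate is a single-forked duplex oligonucleotide (100 nM) labelled with fluorophore and quencher, with 2 mM ATP; helicase unwinding raises red fluorescence, read kinetically.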
Pol iota inh: qHTS for Inhibitors of Polymerase Iota | Potency, µM (doses to about 115 µM), without a hit: top-dose activity, negative = inhibition, hits mostly inhibitors | DNA polymerase iota (Homo sapiens), Q9UNA4 | 390,000 compounds, 1% hits | Pol iota fluorescent replication assay, 10 min
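Fluorescent replication assay read twice, at 0 min and 10 min after adding 50 nM (final) substrate. Enzyme (10 nM) and compounds were first incubated 15 min at room temperature; enzyme-free buffer wells were negative controls.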
POLB inh: qHTS Assay for Inhibitors of DNA Polymerase Beta | P06746 | Pol beta primer extension/strand displacement, fluorescence kinetic | Potency, µM (highest dose often 114 µM), without a hit: at the highest dose activity change, negative = inhibition, hits mostly inhibitors | 340,000 compounds, 1.3% hits | AID 485314, 2010; note: % is set by controls: 0 for no effect and ±100 for the full control effect
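Enzyme-only controls used 10 nM Pol beta; buffer lacking enzyme served as negative control. Compound preincubated 15 min, then 50 nM substrate added; 0 and 10 min reads at room temperature.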
POLH inh: qHTS for Inhibitors of Polymerase Eta; recombinant Pol eta, fluorescent DNA replication assay; Potency, µM (doses to about 114 µM), for the others: at the top dose activity change, negative = inhibition, usual class: inhibitors; 390,000 compounds, 1.2% hits; AID 588591, 2011; note: % is set by controls: 0 for no effect and ±100 for the full control effect
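Pol eta at 10 nM preincubated with compounds 15 min at room temperature; reaction started with fluorescent substrate (50 nM final) and read kinetically at 0 and 10 min.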
POLK inh: qHTS for Inhibitors of Polymerase Kappa; DNA polymerase kappa (Homo sapiens), Q9UBT6; purified Pol kappa, fluorescent DNA synthesis assay, 10 min; Potency, µM (doses to about 107 µM), for inactives: at the highest dose activity, negative = inhibition, hits mostly inhibitors; 400,000 compounds, 0.53% hits; note: % is set by controls: 0 for no effect and ±100 for the full control effect
Target sequence (Q9UBT6 whole entry, looked up): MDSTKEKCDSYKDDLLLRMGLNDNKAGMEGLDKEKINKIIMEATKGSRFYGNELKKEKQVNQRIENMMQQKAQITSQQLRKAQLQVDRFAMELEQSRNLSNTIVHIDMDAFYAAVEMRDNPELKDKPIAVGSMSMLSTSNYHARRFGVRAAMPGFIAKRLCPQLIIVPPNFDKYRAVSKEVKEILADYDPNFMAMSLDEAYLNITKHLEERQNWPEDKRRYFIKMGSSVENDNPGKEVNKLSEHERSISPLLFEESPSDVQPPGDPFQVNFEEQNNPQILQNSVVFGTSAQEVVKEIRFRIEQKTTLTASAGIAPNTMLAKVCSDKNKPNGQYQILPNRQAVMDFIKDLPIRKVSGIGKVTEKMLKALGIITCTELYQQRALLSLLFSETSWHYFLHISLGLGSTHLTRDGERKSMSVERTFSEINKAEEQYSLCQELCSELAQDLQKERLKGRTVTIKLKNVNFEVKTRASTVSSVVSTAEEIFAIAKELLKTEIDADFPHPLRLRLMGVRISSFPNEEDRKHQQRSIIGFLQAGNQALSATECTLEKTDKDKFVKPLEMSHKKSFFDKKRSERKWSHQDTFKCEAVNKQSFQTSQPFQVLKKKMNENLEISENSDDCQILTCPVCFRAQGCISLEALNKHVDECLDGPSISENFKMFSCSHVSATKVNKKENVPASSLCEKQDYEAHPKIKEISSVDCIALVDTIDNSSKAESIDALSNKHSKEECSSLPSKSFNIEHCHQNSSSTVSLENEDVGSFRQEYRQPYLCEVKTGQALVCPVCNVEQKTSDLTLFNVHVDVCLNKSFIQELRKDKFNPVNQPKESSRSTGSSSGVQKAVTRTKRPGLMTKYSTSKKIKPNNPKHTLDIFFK
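Kinetic fluorescence screen: compound preincubated 15 min RT with 10 nM enzyme; 50 nM substrate (final) initiates; reads at 0/10 min.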
L3MBTL1 block: qHTS Assay for the Inhibitors of L3MBTL1; AlphaScreen L3MBTL1–H3K9me1 peptide binding; Potency, µM (top dose mostly 57.1 µM), for the others: at the top dose activity, negative = inhibition, hits mostly inhibitors; 230,000 compounds, 0.66% hits; note: % is set by controls: 0 for no effect and ±100 for the full control effect; nearly all actives have a fitted effect of over 60% in size
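Displacement of a biotinylated histone H3(1-15) peptide monomethylated at Lys9 (75 nM) from L3MBTL1 (50 nM) was measured by AlphaScreen after a 30 min room-temperature compound incubation; cefsulodin titration served as intraplate control.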
* marks the source's active call; other numbers are inactive results; ? = inconclusive; nt = no result given; [ ] = remark or other dose. Calls come from the whole dose curve; as a rule, active = well fitted curve in the direction sought with a large enough effect; inconclusive = small, poorly fitted or top-dose-only effect, or another doubt; inactive = no such curve, though single readings can be large; an effect the other way counts as inactive or inconclusive. Potency is the fitted concentration of half-maximal effect.

SMILES	WRN inhibitor	Pol iota inh	POLB inh	POLH inh	POLK inh	L3MBTL1 block
CCOC(=O)N1CCN(C2=C(NS(=O)(=O)c3ccc(NC(C)=O)cc3)C(=O)c3ccccc3C2=O)CC1	0.6%[11.6 µM]	6.31µM*	?	-4.8%	-10.3%	nt
O=C(/C=C/c1ccco1)N(Cc1cccc(Br)c1)C1CCS(=O)(=O)C1 (stereo not drawn)	-17.4%	-3.0%	?	-16.7%	-18.0%	nt
CC(Oc1cccc(Cl)c1)C(=O)N1CCN(c2ncccn2)CC1 (stereo not drawn)	-3.0%	15.4%	nt	-21.0%	-0.3%	4.1%
CN(C)c1ccc(/C=C(/NC(=O)c2ccccc2)C(=O)N/N=C/c2ccc([N+](=O)[O-])c(O)c2)cc1	?	?	-2.1%	?	?	31.6µM*
Fc1cccc(CSc2nc3ncc(Cl)cc3[nH]2)c1	-5.5%[11.6 µM]	70.8µM*	35.5µM*	-21.9%	-9.9%	40.7%
COc1ccc(Nc2cc(C)nc(N3CCOCC3)n2)cc1	-8.4%	31.6µM*	24.0%	3.9%	-10.3%	-2.7%
CCOc1ccc(CCNC(=O)COC(=O)c2cccc(S(=O)(=O)N3CCOCC3)c2)cc1OCC	3.3%	60.7%	nt	-14.9%	-17.8%	-6.4%
COc1cccc(C=C2SC(=S)NC2=O)c1	?	-17.4%	nt	12.0%	-4.1%	nt
COc1cccc(OC)c1CNC(=O)CCSCc1ccccc1F	1.0%	164.8%	1.6%	-6.4%	0.2%	nt
COc1ccc2c(c1)oc(=O)c1cc(OC)ccc12	0.6%	-1.0%	?	-11.9%	-4.5%	2.8%
CCCCC[C@@H](/C=C/C1C(=O)C=C[C@H]1C/C=C\CCCC(=O)O)OC(C)=O (stereo partly drawn)	-4.1%[11.6 µM]	?	nt	44.7µM*	-18.6%	nt
Cc1nc2ccccc2n1-c1ccccc1	3.1%	3.7%	12.4%	-8.3%	11.2%	1.8%
O=C(Nc1nnc(SCc2ccc(F)cc2)s1)c1ccc2ncsc2c1	-4.4%[11.6 µM]	3.16µM*	2.5%	-6.1%	1.0%	?
Cc1ncc(CO)c2c1Oc1nc(-c3ccc(F)cc3)nc(SCc3ccc(F)cc3Cl)c1C2	nt	11.4%	50.1µM*	-8.6%	-28.5%	nt
COC(=O)C1=C(O)/C(=C\c2ccc(CNS(=O)(=O)c3ccccc3)o2)N=C1C	?	?	-20.1%	?	28.2µM*	?
COc1ccc2cc(/C=C3\SC(=S)NC3=O)c(N3CCOCC3)nc2c1	-7.2%[11.6 µM]	-5.9%	?	20µM*	-24.5%	-5.1%
CCCC(=O)O[C@]1(C(=O)CO)CCC2[C@@H]3CCC4=CC(=O)CC[C@]4(C)C3C(O)C[C@]21C (stereo partly drawn)	nt	nt	nt	nt	-3.5%[60.1 µM]	nt
COC(=O)c1cc(C)[nH]c2c(C)cc3nc4ccccc4c3c12	-10.3%	7.9%	10.9%	-13.9%	-23.2%	130.8%
Cc1ccc(NC(=O)CCCCCC2NC(=O)NC2C)cc1 (stereo not drawn)	9.3%	-11.3%[58.9 µM]	-17.0%	0.6%	6.1%	nt
COc1cc([N+](=O)[O-])ccc1-c1ccc(/C=N\n2cnnc2)o1	-16.0%	?	?	7.9%	-15.3%	-0.9%
CC1=C(C(=O)OC(C)C)[C@@H](c2ccc(C)o2)NC(=O)N1	?	-21.6%	12.5%	1.12µM*	-6.0%	-0.9%
Cc1ccccc1NC(=S)NC12CN3CN(CN(C3)C1)C2	4.9%	104.6%	19.4%	-19.3%	-8.6%	nt
CC(C)(C)C(=O)COC(=O)c1c2c(nc3ccccc13)CCC2	-12.0%[57.1 µM]	?	17.8µM*	79.4µM*	-11.0%	?
Oc1c(Br)cc(Br)cc1/C=N/c1nc2c(s1)CCCC2	?	?	nt	?	79.4µM*	nt
CC(C)(C)NC(=O)C(c1ccc(F)cc1)N(Cc1ccco1)C(=O)Cn1nnc(-c2cccs2)n1 (stereo not drawn)	-0.4%	7.0%	14.1%	-10.5%	1.8%	-7.5%
SMILES	WRN inhibitor	Pol iota inh	POLB inh	POLH inh	POLK inh	L3MBTL1 block
COc1ccc(NC2CCCN(C(=O)CCN3CCCO3)C2)cc1 (stereo not drawn)	6.9%	38.3%	1.4%	-10.2%	-4.2%	nt
COc1ccccc1NC(=O)CCNS(=O)(=O)c1ccc2[nH]c(=O)oc2c1	-14.4%	?	-10.4%	25.1µM*	?	nt
CCN(CC)c1ccc(/C=N/n2c(C)cc(C)cc2=O)cc1	6.8%	22.5%	9.3%	-16.4%	-0.4%	0.6%
OC(c1ccc(Cl)c(F)c1)c1ncc(-c2ccccc2F)[nH]1 (stereo not drawn)	1.8%	nt	nt	nt	nt	nt
COc1ccc(-c2cc(-c3ccco3)[nH]c(=O)c2C#N)cc1OC	-8.2%	10µM*	?	56.2µM*	79.4µM*	?
Cc1[nH]n(-c2ccccc2)c(=O)c1Sc1ccc(Cl)cc1	5.8%	-14.8%	14.7%	-7.8%	3.6%	-9.4%
CCOC(=O)CCc1c(C)nc2cc(-c3cc(OC)cc(OC)c3)[nH]n2c1=O	nt	4.5%	28.2µM*	-14.7%	-9.5%	nt
CN(C)c1ccc(NC(=O)Cn2c(SCc3ccc(F)cc3)nc3cccnc32)cc1	nt	-4.7%	17.8µM*	-13.8%	-7.4%[60.1 µM]	nt
S=c1[nH]nc(-c2cccc(Cl)c2)n1/N=C/c1ccc(-c2ccccc2Br)o1	5.2%	3.4%	21.7%	?	-0.3%	-10.9%
Cc1ncc(CO)c2c1Oc1nc(-c3ccccc3)nc(SCC(=O)Nc3cccc(C(F)(F)F)c3)c1C2	nt	-14.5%	35.5µM*	?	-3.6%	nt
O=C(Nc1ccc(-c2cn3ccccc3n2)cc1)c1cccs1	-10.3%[11.6 µM]	?	10µM*	?	?	-11.2%
Cc1cccc(NC(=O)CSc2ccc(-c3ccccn3)nn2)c1C	-1.7%	88.6%	5.1%	-18.1%	5.4%	nt
Cc1ccc2c(c1)c(=O)c1ccccc1n2CCCC(=O)Nc1cc(Cl)ccc1C	nt	-16.4%	?	79.4µM*	2.4%	nt
COc1ccc(OC)c(NC(=O)c2cc(-c3cc(C)ccc3O)n[nH]2)c1	5.2%	25.1µM*	-27.8%	-28.3%	-6.7%	nt
Cc1ccc2cccc(OCC(=O)Nc3ccc4c(c3)OCO4)c2n1	-0.4%	163.5%	10.7%	-3.5%	-4.1%	?
COc1ccc(-c2ccc(/C=C3/C(=N)N4C(C)=CSC4=NC3=O)o2)c([N+](=O)[O-])c1	?	17.8µM*	?	?	?	-1.4%
Nc1nc(Nc2ccccc2)nc(NC2CCCCC2)c1[N+](=O)[O-]	79.4µM*	-26.5%	-22.4%	-16.8%	-15.5%	nt
COc1ccc(-c2ccc(=O)n(CC(=O)NCc3ccco3)n2)cc1	-32.8%	?	50.1µM*	?	-3.6%	-9.7%
CCOC(=O)C1=C(c2ccccc2)N=c2s/c(=C\c3cc(OC)c(OC)c(OC)c3)c(=O)n2C1c1cccs1 (stereo not drawn)	-21.8%	?	3.1%	-11.9%	-17.5%	-13.3%
CCCn1c(SCC(=O)NC(=O)NCc2ccccc2)n[nH]c1=O	-0.9%	29.2%	nt	-12.6%	17.7%	1.4%

Screening data: PubChem, National Center for Advancing Translational Sciences (NCATS)
